# Bioassay records: PubChem, several laboratories
# Rows were chosen to be rich in hits. Some 4.5% of all compounds tested hit in one or more screens of this group.
# Efflux pump inh: inhibitors of Candida efflux pumps in yeast, primary screen, S. cerevisiae, Nile Red, multiplex. S. cerevisiae Candida pump triplex. inhibition, % at 10 µM. hit rate 0.44% among 330,000. AID 485275, 2010;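 active = plate passing quality check with inhibition over a set limit, or well fluorescence over plate mean plus 4 SD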;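 also: Nile Red retained in pooled yeast measured as flow cytometry median fluorescence; 0% = buffer negative control and 100% = Enniatin B positive control; higher means more Nile Red kept so more efflux inhibition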
# GRK2 inh: compounds blocking aptamer binding on GRK2 – biochemical, human GRK2, bead flow cytometry, HTS, primary screen; Beta-adrenergic receptor kinase 1 (Homo sapiens), P25098; FAM-aptamer displacement from GRK2; inhibition of aptamer binding, % at 10 µM; hit rate 0.59% among 330,000;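 active = inhibition of aptamer binding above 40%, roughly 3 SD of noise, on plates passing a quality check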;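 also: median bead fluorescence of bound FAM aptamer so fluorescent compounds give negative values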
# ALR H2O2 inh: inhibitors of human ALR sulfhydryl oxidase, primary screen, biochemical, H2O2 detection, HRP-luminol luminescence, single point; FAD-linked sulfhydryl oxidase ALR (Homo sapiens), P55789; purified ALR, DTT oxidation; inhibition, % (no concentration beside the values); hit rate 3.8% among 290,000;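 active = mean replicate inhibition above about 79%, with every replicate also reaching it, limit read from the data; inconclusive = only one of the two criteria met; inactive = mean below limit and not every replicate reaching it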
# Rce1 inh: yeast Rce1p protease inhibitors, primary screen, biochemical, fluorescence, cell-free homogeneous; yeast membranes, quenched prenylated peptide cleavage fluorescence; calls only; hit rate 0.27% among 290,000; AID 2563, 2010;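 active = fall in fluorescence gain of 50% or more versus controls, with final raw signal at or below 3038400; inconclusive = same 50% fall but final raw signal above 3038400; inactive = fall in fluorescence gain under 50%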;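 also: plate controls were neutral control wells for no effect and wells lacking membranes for full effect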
# HDAC3 inh: HDAC3 deacetylase inhibitors, primary screen, biochemical, fluorescence, cell-free homogeneous. recombinant HDAC3, fluorogenic peptide/trypsin coupled. inhibition, % at 8.3 µM. hit rate 0.15% among 320,000. AID 2718, 2010; in the data active = inhibition above about 26%, passing the limit was not always enough; inconclusive = no clear call, values can overlap the other calls
# Target sequence (O15379 whole entry, looked up): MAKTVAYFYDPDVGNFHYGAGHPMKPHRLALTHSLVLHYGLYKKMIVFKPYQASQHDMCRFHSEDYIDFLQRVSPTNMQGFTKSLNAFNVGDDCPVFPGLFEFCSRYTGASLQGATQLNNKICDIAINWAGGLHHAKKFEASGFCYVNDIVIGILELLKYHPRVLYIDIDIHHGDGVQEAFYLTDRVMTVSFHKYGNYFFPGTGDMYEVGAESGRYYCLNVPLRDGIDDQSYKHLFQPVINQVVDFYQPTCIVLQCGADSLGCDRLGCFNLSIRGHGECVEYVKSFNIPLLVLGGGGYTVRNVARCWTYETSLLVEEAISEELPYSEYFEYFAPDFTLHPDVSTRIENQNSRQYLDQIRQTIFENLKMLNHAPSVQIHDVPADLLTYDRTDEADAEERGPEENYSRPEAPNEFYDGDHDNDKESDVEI
# Rtt109 Vps75: inhibitors of C. albicans Rtt109/Vps75 HAT, primary screen, biochemical, ThioGlo CoA-SH fluorescence, plate reader | Histone acetyltransferase RTT109 (Candida albicans (strain SC5314 / ATCC MYA-2876)), … | purified Rtt109/Vps75, 4 h | inhibition, % at 34.9 µM | hit rate 0.16% among 330,000;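 active = inhibition of at least 50% in every replicate; inconclusive = best replicate reaches 50% inhibition but some replicates fall short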
# The depositor's hits bear a star; i = inactive; ? = inconclusive; . = not tested or not shown; + = active, no number.
SMILES,Efflux pump inh,GRK2 inh,ALR H2O2 inh,Rce1 inh,HDAC3 inh,Rtt109 Vps75
CNC(=S)N(CCc1c(C)[nH]c2ccc(F)cc12)Cc1cccnc1,-0.5,0.0,96.7*,i,.,-4.8
C=CCn1c(=O)c2ccccc2n2c(SCc3csc(-c4ccccc4)n3)nnc12,0.0,1.0,98.7*,i,-6.8,2.9
Cc1csc(NC(=O)CSc2sc3c(O)cc(=O)[nH]c3c2C#N)n1,0.1,5.0,98.6*,.,5.6,-2.6
O=C1NC(=O)C2C1C(c1cccs1)NN2Cc1ccccc1 (stereo not drawn),0.0,1.0,97.9*,i,-7.7,-10.7
NC(=O)N/N=C/c1cccc(C(F)(F)F)c1,-0.2,0.0,0.3,i,-0.6,5.3
CCn1c(=O)c(C(=O)CN(C)CC(=O)Nc2cccc(F)c2)c(N)n(Cc2ccccc2)c1=O,-0.6,0.0,-1.9,.,4.6,3.4
CCC1(c2ccc(F)cc2)NC(=O)N(CC(=O)N(C)C2CCS(=O)(=O)C2)C1=O (stereo not drawn),-0.2,0.0,0.8,i,-0.2,4.4
COc1cccc(CN2CC(C(=O)N(C)CCCC3CCCC3)CCC2=O)c1 (stereo not drawn),0.0,1.0,-5.5,i,-8.0,4.2
COc1ccc(/C=N/N=C/c2ccc(OC)c(OC)c2)cc1OC,0.2,1.0,.,i,8.3,-9.7
CCCNC(=O)NC(=O)CSc1nc2ccccc2c(=O)n1Cc1ccncc1,0.0,4.0,-3.8,i,-10.0,-1.0
CC1Cc2nc(SCC(=O)N3CCN(c4ccccc4)CC3)n(C)c(=O)c2S1 (stereo not drawn),-0.2,0.0,98.3*,i,4.9,-3.5
CCC(c1nnnn1Cc1ccc(OC)cc1)N1CCN(c2ccc(OC)cc2)CC1 (stereo not drawn),-0.1,0.0,33.5,i,0.3,.
O=C(Cn1cc(COc2c(F)c(F)cc(F)c2F)nn1)c1ccc(O)cc1,.,.,.,.,.,5.3
CC(=O)Nc1nc(-c2ccccc2)c(-c2ccccc2)o1,0.0,1.0,6.6,.,-4.5,58.8*
CN(CC(=O)Nc1ccc(N2CCOCC2)cc1)CC(=O)Nc1ccc(C(F)(F)F)cc1,-0.3,6.0,.,i,5.0,5.4
CC(=O)c1c(C)[nH]c(C(=O)NCCc2ccccc2)c1C,-0.1,0.0,99.9*,i,8.0,0.9
Cc1cc(NC(=O)CSc2cn(CC(=O)N(C(C)C)C(C)C)c3ccccc23)no1,0.0,1.0,98.2*,i,6.7,-5.5
CC(=O)Nc1ccc(NC(=O)CSc2nnc(-c3cccnc3)o2)cc1,0.4,3.0,98.2*,i,-7.6,-5.9
Cc1ccc(Nc2nc(N/N=C/c3c[nH]c4ccccc34)nc(N3CCOCC3)n2)cc1,-0.1,0.0,9.3,i,25.5*,2.4
COc1ccc(C)cc1NC(=O)c1cccc(-c2ccc(OC(C)=O)cc2)c1,-0.1,2.0,.,i,13.9,3.0
CCN(CC)C(=O)[C@H]1C[C@H](CC(=O)NCCN2CCOCC2)C(=O)N2CCc3c([nH]c4cc(CCC(=O)N(C)C)ccc34)[C@]12C,-0.3,6.0,.,.,.,0.6
CN1C(=O)NC(c2ccc(Cl)cc2)C2=C1CC(C)(C)CC2=O (stereo not drawn),0.0,0.0,94.5*,i,6.6,-3.0
COc1cccc(-n2sc3c(c2=S)-c2cc(OC)ccc2NC3(C)C)c1,0.0,0.0,1.0,i,?,-2.2
COCCCN1C(=O)C(=O)/C(=C(/O)c2ccc3c(c2)OCCO3)C1c1ccc(C(=O)OC)cc1 (stereo not drawn),-0.1,1.0,84.6*,i,11.1,-8.2
CC(CSc1nc2ccccc2s1)Cn1c(N2CCCC2)nc2c1c(=O)[nH]c(=O)n2C (stereo not drawn),0.3,2.0,98.5*,i,8.5,-4.7
O=C(COC(=O)c1ccncc1)Nc1cc(Cl)ccc1Cl,0.2,0.0,-7.0,i,-0.7,10.2
Cc1cccc(NC(=O)CCOc2ccccc2)c1,-0.8,2.0,98.0*,i,-1.1,-3.6
Cc1nc([N+](=O)[O-])c(SCC(N)=O)n1Cc1ccccc1,0.0,1.0,6.5,i,2.3,1.8
COc1cc(/C=N/NC(=O)c2ccncc2)ccc1OC(=O)c1cc(OC)c(OC)c(OC)c1,-0.1,4.0,.,+,5.5,-7.0
